Experimental data: the supplement of paper PMC10849652
Targets with a hit are over-represented here; the source holds about 7,900 in all. About 0.6% of all pairs of compound and target were hits.

Legend:
Test in all cases: log2 fold change, soluble protein after heating vs DMSO (PISA); higher = thermal stabilisation; K562 cells, 10 uM, 30 min; active = over 0.2 and 3.5 SD of the protein, either way, in both replicates (recomputed)
[1] = compound: CN1CCN(CCOc2cc(OC3CCOCC3)c3c(Nc4c(Cl)ccc5c4OCO5)ncnc3c2)CC1 [saracatinib]
Summary of the method: (§1)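 Soluble protein was quantified by TMTpro 16plex LC-MS/MS after channel sums were equalised. It was obtained as the supernatant after 21,000xg for 90 min from pooled aliquots of K562 cells (2×10^6 cells/mL, 10 μM compound, 30 min) heated for 3 min across 48°C-58°C and extracted in PBS with 0.5% NP-40 at 4°C. Thermal stability values are relative to control samples and come from duplicates. They are given as log2 fold changes.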

[2] = compound: CN1CCN(c2nc(C3=C(c4c[nH]c5ccccc45)C(=O)NC3=O)c3ccccc3n2)CC1 [sotrastaurin]
Summary of the method: as §1

[3] = compound: CN1CC[C@H](c2c(O)cc(O)c3c(=O)cc(-c4ccccc4Cl)oc23)[C@H](O)C1 [alvocidib]
Summary of the method: as §1

[4] = compound: CN1CCc2c(c3ccccc3n2Cc2ccc(C(=O)NO)cc2)C1 [Tubastatin A]
Summary of the method: as §1

[5] = compound: CNC(=O)C1=CC=CC=C1NC2=NC(=NC=C2Cl)NC3=C(C=C(C=C3)N4CCOCC4)OC
Summary of the method: as §1

[6] = compound: CNC(=O)c1ccc(Nc2ncc(C(F)(F)F)c(NCc3nccnc3N(C)S(C)(=O)=O)n2)cc1 [defactinib]
Summary of the method: as §1

[7] = compound: CNCc1ccc(-c2[nH]c3cc(F)cc4c3c2CCNC4=O)cc1 [rucaparib]
Summary of the method: as §1

[8] = compound: CNc1nc(-c2ccc3c(N)n[nH]c3c2)cc(N2C[C@@H](C(=O)NC3CCCCC3)CC[C@H]2C)n1
Summary of the method: as §1

[9] = compound: COC(=O)N[C@@H](C)CNc1nccc(-c2cn(C(C)C)nc2-c2cc(Cl)cc(NS(C)(=O)=O)c2F)n1 [encorafenib]
Summary of the method: as §1

[10] = compound: COC(=O)[C@H](CCSC)NC(=O)C1=C(C=C(C=C1)NC[C@H](CS)N)C2=CC=CC=C2
Summary of the method: as §1

Measured: log2 fold change

PRKCD (UniProt Q05655)
Sequence of UniProt Q05655 (Q05655 whole entry, looked up): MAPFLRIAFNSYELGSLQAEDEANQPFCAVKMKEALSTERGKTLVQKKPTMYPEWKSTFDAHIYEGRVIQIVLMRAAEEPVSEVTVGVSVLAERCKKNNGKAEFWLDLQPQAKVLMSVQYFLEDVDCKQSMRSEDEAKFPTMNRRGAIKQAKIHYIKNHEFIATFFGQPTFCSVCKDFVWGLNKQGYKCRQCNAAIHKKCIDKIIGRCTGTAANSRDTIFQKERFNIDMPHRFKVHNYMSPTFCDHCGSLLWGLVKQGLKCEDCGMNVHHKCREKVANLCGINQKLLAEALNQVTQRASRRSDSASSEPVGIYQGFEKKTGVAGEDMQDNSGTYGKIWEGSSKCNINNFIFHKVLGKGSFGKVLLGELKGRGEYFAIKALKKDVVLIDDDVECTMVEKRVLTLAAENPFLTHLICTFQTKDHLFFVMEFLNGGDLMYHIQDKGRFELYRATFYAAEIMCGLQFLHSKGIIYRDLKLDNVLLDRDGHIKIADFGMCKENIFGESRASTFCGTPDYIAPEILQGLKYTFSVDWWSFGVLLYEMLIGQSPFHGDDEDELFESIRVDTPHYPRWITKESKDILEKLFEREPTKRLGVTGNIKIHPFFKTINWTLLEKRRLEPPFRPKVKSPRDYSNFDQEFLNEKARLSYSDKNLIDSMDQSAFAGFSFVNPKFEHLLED
active: [2] -0.256
inactive: [1] -0.026 | [3] -0.1 | [4] -0.007 | [5] 0.002 | [6] -0.002 | [7] -0.031 | [8] -0.033 | [9] -0.029 | [10] -0.024

PPIL4 (UniProt Q8WUA2)
Sequence of UniProt Q8WUA2 (Q8WUA2 whole entry, looked up): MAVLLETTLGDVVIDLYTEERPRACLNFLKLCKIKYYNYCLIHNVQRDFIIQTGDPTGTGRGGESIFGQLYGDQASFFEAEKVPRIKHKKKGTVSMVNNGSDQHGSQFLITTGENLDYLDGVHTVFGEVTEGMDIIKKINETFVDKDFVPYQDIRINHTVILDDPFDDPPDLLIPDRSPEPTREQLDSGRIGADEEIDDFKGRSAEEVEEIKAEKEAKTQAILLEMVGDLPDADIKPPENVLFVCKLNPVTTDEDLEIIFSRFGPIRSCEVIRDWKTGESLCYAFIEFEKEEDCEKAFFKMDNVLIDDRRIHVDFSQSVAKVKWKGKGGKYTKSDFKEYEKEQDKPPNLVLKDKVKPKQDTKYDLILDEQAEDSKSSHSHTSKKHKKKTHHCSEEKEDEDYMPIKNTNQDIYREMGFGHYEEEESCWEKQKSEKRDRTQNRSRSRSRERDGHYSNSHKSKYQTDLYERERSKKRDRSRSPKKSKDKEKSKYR
inactive: [1] -0.012 | [2] -0.072 | [3] -0.071 | [4] -0.005 | [5] -0.123 | [6] -0.108 | [7] 0.07 | [8] 0.024 | [9] 0.086 | [10] -0.031

PTTG1IP (UniProt P53801)
Sequence of UniProt P53801 (P53801 whole entry, looked up): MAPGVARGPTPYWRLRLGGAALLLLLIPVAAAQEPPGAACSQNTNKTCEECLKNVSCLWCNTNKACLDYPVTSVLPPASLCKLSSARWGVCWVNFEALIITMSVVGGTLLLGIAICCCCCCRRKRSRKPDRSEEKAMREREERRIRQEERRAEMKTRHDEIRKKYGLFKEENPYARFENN
inactive: [1] 0.021 | [2] -0.03 | [3] 0.004 | [4] -0.085 | [5] 0.062 | [6] -0.011 | [7] 0.013 | [8] -0.246 | [9] -0.052 | [10] 0.129

PLA2G15 (UniProt Q8NCC3)
Sequence of UniProt Q8NCC3 (Q8NCC3 whole entry, looked up): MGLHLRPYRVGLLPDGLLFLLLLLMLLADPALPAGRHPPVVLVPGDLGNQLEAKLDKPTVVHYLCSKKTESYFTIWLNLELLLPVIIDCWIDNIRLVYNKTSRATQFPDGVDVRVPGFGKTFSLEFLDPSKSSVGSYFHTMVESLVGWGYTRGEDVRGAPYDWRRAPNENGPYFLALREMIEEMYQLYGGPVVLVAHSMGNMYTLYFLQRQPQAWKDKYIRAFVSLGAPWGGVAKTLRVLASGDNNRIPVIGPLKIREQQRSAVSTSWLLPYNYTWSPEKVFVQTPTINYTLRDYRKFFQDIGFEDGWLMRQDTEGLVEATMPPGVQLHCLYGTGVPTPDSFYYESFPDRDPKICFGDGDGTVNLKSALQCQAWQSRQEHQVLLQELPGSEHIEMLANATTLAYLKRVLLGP
inactive: [1] -0.052 | [2] -0.095 | [3] 0.028 | [4] 0.036 | [5] 0.065 | [6] 0.012 | [7] -0.064 | [8] -0.036 | [9] 0.176 | [10] -0.018

PRMT3 (UniProt O60678)
inactive: [1] 0.021 | [2] -0.046 | [3] 0 | [4] -0.017 | [5] 0.058 | [6] -0.005 | [7] 0.035 | [8] 0.011 | [9] 0.061 | [10] -0.064

QRSL1 (UniProt Q9H0R6)
Sequence of UniProt Q9H0R6 (Q9H0R6 whole entry, looked up): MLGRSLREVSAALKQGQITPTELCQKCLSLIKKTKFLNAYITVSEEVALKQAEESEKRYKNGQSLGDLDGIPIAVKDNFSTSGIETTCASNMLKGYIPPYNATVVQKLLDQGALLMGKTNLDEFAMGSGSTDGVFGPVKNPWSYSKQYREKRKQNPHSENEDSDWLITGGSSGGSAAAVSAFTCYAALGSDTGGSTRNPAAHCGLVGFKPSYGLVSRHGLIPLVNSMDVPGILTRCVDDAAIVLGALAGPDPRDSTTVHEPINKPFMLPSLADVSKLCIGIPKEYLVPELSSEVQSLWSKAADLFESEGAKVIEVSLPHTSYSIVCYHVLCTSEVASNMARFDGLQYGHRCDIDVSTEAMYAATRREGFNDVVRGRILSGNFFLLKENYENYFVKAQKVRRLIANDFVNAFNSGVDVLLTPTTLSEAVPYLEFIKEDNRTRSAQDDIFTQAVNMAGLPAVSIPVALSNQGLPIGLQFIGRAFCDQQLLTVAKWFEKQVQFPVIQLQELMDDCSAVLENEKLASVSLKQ
inactive: [1] 0.033 | [2] 0.003 | [3] -0.103 | [4] 0.01 | [5] -0.023 | [6] -0.105 | [7] -0.047 | [8] 0.038 | [9] -0.017 | [10] -0.033

PHKA2 (UniProt P46019)
inactive: [1] 0.032 | [2] -0.085 | [3] -0.088 | [4] -0.021 | [5] 0.135 | [6] 0.012 | [7] -0.063 | [8] -0.009 | [9] -0.022 | [10] -0.03

PRKACA (UniProt P17612)
inactive: [1] 0.002 | [2] -0.117 | [3] -0.012 | [4] 0.054 | [5] -0.104 | [6] -0.015 | [7] 0.061 | [8] 0.077 | [9] 0.01 | [10] 0.072

PRKAR2A (UniProt P13861)
inactive: [1] 0.034 | [2] -0.121 | [3] -0.023 | [4] -0.029 | [5] 0.027 | [6] -0.02 | [7] -0.015 | [8] -0.04 | [9] 0.017 | [10] -0.015

PRPSAP2 (UniProt O60256)
inactive: [1] 0.011 | [2] 0.084 | [3] 0.003 | [4] -0.018 | [5] -0.017 | [6] 0.01 | [7] -0.014 | [8] 0.03 | [9] -0.004 | [10] -0.012

PYGB (UniProt P11216)
active: [5] -0.391
inactive: [1] 0.012 | [2] -0.142 | [3] 0.153 | [4] -0.003 | [6] -0.091 | [7] -0.004 | [8] -0.042 | [9] 0.024 | [10] -0.009

PEA15 isoform 2 (UniProt Q15121)
Sequence of UniProt Q15121 (Q15121 whole entry, looked up): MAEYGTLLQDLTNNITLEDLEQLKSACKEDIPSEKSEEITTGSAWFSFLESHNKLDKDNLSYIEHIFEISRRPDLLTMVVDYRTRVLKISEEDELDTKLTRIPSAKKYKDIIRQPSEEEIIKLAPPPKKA
inactive: [1] 0.05 | [2] -0.02 | [3] -0.061 | [4] -0.009 | [5] -0.147 | [6] -0.026 | [7] -0.037 | [8] 0.009 | [9] 0.035 | [10] 0.034

PPP2R5C isoform 4 (UniProt Q13362)
Sequence of UniProt Q13362 (Q13362 whole entry, looked up): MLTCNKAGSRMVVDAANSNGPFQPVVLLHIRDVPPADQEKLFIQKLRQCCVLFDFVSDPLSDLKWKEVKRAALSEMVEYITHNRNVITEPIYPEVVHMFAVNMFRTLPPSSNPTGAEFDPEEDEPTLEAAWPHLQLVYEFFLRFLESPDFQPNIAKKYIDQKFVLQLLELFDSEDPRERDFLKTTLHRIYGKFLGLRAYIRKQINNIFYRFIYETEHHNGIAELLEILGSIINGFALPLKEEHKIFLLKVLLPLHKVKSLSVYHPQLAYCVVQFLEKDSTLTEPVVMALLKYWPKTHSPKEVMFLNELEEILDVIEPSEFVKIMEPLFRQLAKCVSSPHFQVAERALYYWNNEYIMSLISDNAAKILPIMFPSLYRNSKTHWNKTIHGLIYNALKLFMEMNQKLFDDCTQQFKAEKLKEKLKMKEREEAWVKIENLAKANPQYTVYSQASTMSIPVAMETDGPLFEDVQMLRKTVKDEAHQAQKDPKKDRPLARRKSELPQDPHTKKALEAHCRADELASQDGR
inactive: [1] -0.04 | [2] 0.009 | [3] -0.063 | [4] 0.012 | [5] -0.068 | [6] -0.083 | [7] -0.003 | [8] -0.032 | [9] 0.06 | [10] -0.025

PDCD2L (UniProt Q9BRP1)
inactive: [1] -0.072 | [2] -0.148 | [3] -0.077 | [4] 0.048 | [5] 0 | [6] -0.068 | [7] 0.038 | [8] -0.031 | [9] 0.127 | [10] -0.007

PRG4 (UniProt Q92954)
inactive: [1] 0.008 | [2] 0.136 | [3] 0.007 | [4] 0.004 | [5] 0.14 | [6] 0.055 | [7] -0.072 | [8] 0.031 | [9] 0.001 | [10] -0.109

PKN1 isoform 2 (UniProt Q16512)
inactive: [1] -0.018 | [3] -0.048 | [4] 0.026 | [5] -0.088 | [6] -0.121 | [7] 0.022 | [8] 0.026 | [9] 0.024 | [10] -0.014
active: [2] -0.645

PDE12 (UniProt Q6L8Q7)
inactive: [1] 0.014 | [2] 0.018 | [3] -0.098 | [4] 0.01 | [5] 0.028 | [6] -0.04 | [7] -0.005 | [8] 0.023 | [9] -0.019 | [10] 0.007

PRKAG1 isoform 3 (UniProt P54619)
Sequence of UniProt P54619 (P54619 whole entry, looked up): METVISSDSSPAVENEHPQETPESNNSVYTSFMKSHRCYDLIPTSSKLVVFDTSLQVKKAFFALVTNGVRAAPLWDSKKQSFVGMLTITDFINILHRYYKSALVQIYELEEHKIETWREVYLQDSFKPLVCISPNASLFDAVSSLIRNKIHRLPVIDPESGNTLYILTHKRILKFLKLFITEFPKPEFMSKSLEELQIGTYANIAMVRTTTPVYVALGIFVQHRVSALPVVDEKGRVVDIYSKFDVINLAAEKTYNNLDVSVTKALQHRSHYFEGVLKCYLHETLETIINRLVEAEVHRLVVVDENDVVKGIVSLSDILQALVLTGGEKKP
inactive: [1] -0.016 | [2] 0.04 | [3] -0.062 | [4] 0.01 | [5] -0.184 | [6] -0.081 | [7] -0.005 | [8] -0.026 | [9] 0.026 | [10] -0.014

PTP4A1 (UniProt Q93096)
Sequence of UniProt Q93096 (Q93096 whole entry, looked up): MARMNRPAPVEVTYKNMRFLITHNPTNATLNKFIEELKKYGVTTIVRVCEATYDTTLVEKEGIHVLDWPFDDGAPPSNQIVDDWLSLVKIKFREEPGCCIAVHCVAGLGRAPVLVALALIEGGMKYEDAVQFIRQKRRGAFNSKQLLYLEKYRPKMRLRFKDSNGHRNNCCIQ
active: [3] -0.34 | [6] -0.447
inactive: [1] -0.058 | [2] 0.061 | [4] 0.036 | [5] 0.02 | [7] -0.038 | [8] 0.04 | [9] -0.027 | [10] 0.029

PDPK1 (UniProt O15530)
inactive: [1] -0.008 | [2] 0.034 | [3] -0.075 | [4] 0.023 | [5] -0.064 | [6] -0.025 | [7] -0.056 | [9] 0.041 | [10] 0
active: [8] 0.385

PIGG (UniProt Q5H8A4)
active: [8] 0.27
inactive: [1] -0.02 | [2] -0.015 | [3] -0.011 | [4] -0.037 | [5] 0.013 | [6] 0.175 | [7] -0.013 | [9] 0.07 | [10] -0.057

POMP (UniProt Q9Y244)
Sequence of UniProt Q9Y244 (Q9Y244 whole entry, looked up): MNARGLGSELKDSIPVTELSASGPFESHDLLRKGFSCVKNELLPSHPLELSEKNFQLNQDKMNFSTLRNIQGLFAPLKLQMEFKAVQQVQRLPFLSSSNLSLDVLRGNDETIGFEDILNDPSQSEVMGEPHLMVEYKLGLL
inactive: [1] 0.075 | [2] 0.035 | [3] 0.046 | [4] -0.067 | [5] -0.035 | [6] -0.014 | [7] -0.013 | [8] -0.114 | [9] -0.071 | [10] 0.136

PPP1R14A (UniProt Q96A00)
inactive: [1] -0.048 | [2] -0.027 | [3] 0.025 | [4] 0 | [5] -0.021 | [6] -0.012 | [7] -0.023 | [8] -0.015 | [9] -0.025 | [10] -0.004

PSMD8 (UniProt P48556)
inactive: [1] -0.039 | [2] -0.032 | [3] 0.135 | [4] 0.003 | [5] -0.009 | [6] 0.1 | [7] 0.003 | [8] 0.028 | [9] 0.041 | [10] 0.043

PIP4K2A (UniProt P48426)
inactive: [1] 0.048 | [2] 0.011 | [3] 0.131 | [4] -0.001 | [5] 0.084 | [6] 0.166 | [7] 0.013 | [8] -0.132 | [9] 0.1 | [10] -0.056

PCBP2 isoform 3 (UniProt Q15366)
inactive: [1] -0.023 | [2] -0.084 | [3] -0.148 | [4] 0.025 | [5] -0.032 | [6] -0.187 | [7] 0.041 | [8] 0.013 | [9] 0.075 | [10] -0.058

POP1 (UniProt Q99575)
Sequence of UniProt Q99575 (Q99575 whole entry, looked up): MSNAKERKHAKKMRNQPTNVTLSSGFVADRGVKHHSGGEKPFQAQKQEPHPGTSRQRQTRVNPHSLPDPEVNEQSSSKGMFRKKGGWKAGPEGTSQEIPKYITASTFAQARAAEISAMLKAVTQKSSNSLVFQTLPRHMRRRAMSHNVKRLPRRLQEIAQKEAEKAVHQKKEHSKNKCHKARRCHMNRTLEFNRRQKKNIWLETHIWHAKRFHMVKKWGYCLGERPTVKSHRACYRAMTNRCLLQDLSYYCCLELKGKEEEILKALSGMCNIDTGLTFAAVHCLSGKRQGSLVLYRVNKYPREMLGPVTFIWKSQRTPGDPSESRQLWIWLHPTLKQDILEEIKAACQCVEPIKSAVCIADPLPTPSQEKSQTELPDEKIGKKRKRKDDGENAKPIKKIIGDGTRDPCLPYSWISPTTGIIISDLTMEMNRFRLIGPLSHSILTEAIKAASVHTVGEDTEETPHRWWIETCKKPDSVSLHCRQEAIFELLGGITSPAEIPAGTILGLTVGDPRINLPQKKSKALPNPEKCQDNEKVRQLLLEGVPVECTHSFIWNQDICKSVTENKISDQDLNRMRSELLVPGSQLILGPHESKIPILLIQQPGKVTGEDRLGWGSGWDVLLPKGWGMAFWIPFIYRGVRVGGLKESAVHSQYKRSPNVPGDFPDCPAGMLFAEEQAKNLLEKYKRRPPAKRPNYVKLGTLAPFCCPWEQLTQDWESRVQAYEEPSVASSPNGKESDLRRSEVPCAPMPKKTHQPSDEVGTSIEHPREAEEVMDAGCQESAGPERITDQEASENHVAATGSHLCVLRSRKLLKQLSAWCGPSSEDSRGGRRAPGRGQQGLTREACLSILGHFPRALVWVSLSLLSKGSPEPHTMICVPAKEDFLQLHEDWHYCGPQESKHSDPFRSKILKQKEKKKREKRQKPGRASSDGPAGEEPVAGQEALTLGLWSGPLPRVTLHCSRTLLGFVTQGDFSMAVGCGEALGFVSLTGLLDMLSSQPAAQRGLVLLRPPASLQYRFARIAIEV
inactive: [1] 0.077 | [2] -0.01 | [3] -0.049 | [4] 0.026 | [5] -0.002 | [6] -0.055 | [7] 0.014 | [8] 0.014 | [9] 0.006 | [10] 0.016

PLEKHM2 (UniProt Q8IWE5)
inactive: [1] -0.002 | [2] -0.047 | [3] -0.119 | [4] 0.029 | [5] -0.215 | [6] -0.054 | [7] -0.087 | [8] -0.019 | [9] 0.058 | [10] -0.014

PEX7 (UniProt O00628)
Sequence of UniProt O00628 (O00628 whole entry, looked up): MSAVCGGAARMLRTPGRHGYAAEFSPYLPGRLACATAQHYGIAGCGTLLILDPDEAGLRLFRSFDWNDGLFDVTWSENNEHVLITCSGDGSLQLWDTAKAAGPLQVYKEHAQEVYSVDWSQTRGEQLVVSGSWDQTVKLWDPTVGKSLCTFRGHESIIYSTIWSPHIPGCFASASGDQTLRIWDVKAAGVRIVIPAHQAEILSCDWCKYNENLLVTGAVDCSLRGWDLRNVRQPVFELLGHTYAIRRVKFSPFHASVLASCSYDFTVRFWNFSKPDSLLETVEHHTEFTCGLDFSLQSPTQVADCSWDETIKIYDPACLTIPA
inactive: [1] 0.045 | [2] 0.06 | [3] -0.023 | [4] 0.061 | [5] 0.005 | [6] -0.005 | [7] -0.047 | [8] 0.03 | [9] -0.023 | [10] -0.039
